Records with an inconclusive call do not appear. Entries that show only a call come without a potency. Calls of active or inactive are those of the source. Unless noted, calls come from the whole dose curve; as a rule, active = well fitted curve in the direction sought with a large enough effect; inconclusive = small, poorly fitted or top-dose-only effect, or another doubt; inactive = no such curve, though single readings can be large; an effect the other way counts as inactive or inconclusive.
Assays:
[1] = NS1 protein of Zika virus - qHTS assay to identify small molecule inhibitors in human HEK 293 cells (AID 1347053); note: series mostly up to about 46 µM; nearly all actives have a fitted effect of over 55% in size
Outline: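 Compound-treated (1 h pre-infection) HEK 293 cells infected with ZIKV MR766, MOI = 0.5; after 24 h at 37 C, NS1 read by TR-FRET; data normalized to uninfected and infected controls.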

[2] = biological target: T1, Tyrosine-protein phosphatase non-receptor type substrate 1 (Homo sapiens) + Leukocyte surface antigen CD47 (Homo sapiens) (UniProt P78324+Q08722); assay: CD47-SIRPalpha protein protein interaction - LANCE assay qHTS validation (AID 1347057; active = well fitted curve in the direction sought with a large enough effect in the signal ratio, with a control signal flat, not every such curve was filed as active; the % refers to the signal ratio; note: potency is the fitted concentration of half-maximal effect)
Outline: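 Inhibition of soluble CD47/SIRPalpha ectodomain association by titrated compounds, measured as 665/615 nm time-resolved FRET ratio after sequential 30 min room-temperature incubations.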

[3] = biological target: T1, Tyrosine-protein phosphatase non-receptor type substrate 1 (Homo sapiens) + Leukocyte surface antigen CD47 (Homo sapiens); assay: CD47-SIRPalpha protein protein interaction - Alpha assay qHTS validation (AID 1347059);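 note: bead proximity luminescence from CD47 binding SIRPalpha after compound preincubation with SIRPalpha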; note: potency is the fitted concentration of half-maximal effect
Outline: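 In PBS (pH 7.4) with 0.05% IGEPAL CA-630, compound is preincubated with biotin-Avi-SIRPalpha ectodomain before His-CD47 ectodomain and affinity beads are added. Light-protected room-temperature incubations; AlphaScreen readout.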

[4] = biological target: Parathyroid hormone/parathyroid hormone-related peptide receptor (Homo sapiens) (UniProt Q03431); assay: qHTS for PTHR1 Agonists: Optimization Screen against the NCGC LOPAC library (AID 1347079);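 note: GloSensor cAMP luminescence in HEK-293 GP2 cells expressing human PTHR1 with IBMX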; note: potency is the fitted concentration of half-maximal effect
Outline: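 Signal increase flags agonism. GP2 cells, derived from HEK-293, express human PTHR1 and a GloSensor cAMP construct.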

[5] = biological target: N-terminal Xaa-Pro-Lys N-methyltransferase 1 (Homo sapiens) (UniProt Q9BV86); assay: qHTS Assay for Inhibitors of N-terminal methyltransferase 1 (NTMT1): LOPAC validation of the NTMT1 SAHH-coupled ThioGlo3 Assay (AID 1347143);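 note: SAH from peptide methylation measured as thiol fluorescence via SAHH coupling and ThioGlo3; nearly all actives have a fitted effect of over 70% in size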; note: potency is the fitted concentration of half-maximal effect
Outline: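 In this qHTS pilot against the LOPAC set, 125nM NTMT1 met compounds tested at multiple concentrations, and fluorescence was normalized to background.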

[6] = tested on: Zika virus NS2B-NS3 protease (unlinked); assay: Optimization of GU AMC qHTS for Zika virus inhibitors: Unlinked NS2B-NS3 protease assay (AID 1347151); note: nearly all actives have a fitted effect of over 80% in size; note: potency is the fitted concentration of half-maximal effect
Outline: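 Noncovalent NS2B hydrophilic domain–NS3 protease complex (25 nM final) in 10 mM Tris-HCl pH 8.0, 0.01% Tween 20; AMC substrate, room temperature 15 min (~20% conversion); fluorescence change normalized, 4-parameter Hill fit.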

[7] = biological target: T1, Tyrosine-protein phosphatase non-receptor type substrate 1 (Homo sapiens) + Leukocyte surface antigen CD47 (Homo sapiens); assay: CD47-SIRPalpha protein protein interaction - HTRF assay qHTS validation (AID 1347058; active = well fitted curve in the direction sought with a large enough effect in the signal ratio, not every such curve was filed as active; the % refers to the signal ratio; note: series mostly up to about 38 µM)
Outline: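 Soluble extracellular domains (6His-CD47, Avi-tag-biotinylated SIRPalpha) in PBS pH 7.4 with 0.05% IGEPAL CA-630. Compounds were preincubated 30 min at RT with CD47 and anti-His-Eu, then SIRPalpha and SAV-XL665 were added. TR-FRET 665/615 ratio.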

Chain of N-terminal Xaa-Pro-Lys N-methyltransferase 1 (Homo sapiens) (Q9BV86 whole entry, looked up): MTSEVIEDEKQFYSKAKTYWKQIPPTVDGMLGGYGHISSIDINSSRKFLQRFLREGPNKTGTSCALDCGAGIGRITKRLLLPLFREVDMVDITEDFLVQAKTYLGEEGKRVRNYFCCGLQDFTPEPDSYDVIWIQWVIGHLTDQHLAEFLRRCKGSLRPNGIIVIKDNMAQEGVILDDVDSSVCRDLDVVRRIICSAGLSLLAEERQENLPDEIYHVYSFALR
Chain of Parathyroid hormone/parathyroid hormone-related peptide receptor (Homo sapiens) (Q03431 whole entry, looked up): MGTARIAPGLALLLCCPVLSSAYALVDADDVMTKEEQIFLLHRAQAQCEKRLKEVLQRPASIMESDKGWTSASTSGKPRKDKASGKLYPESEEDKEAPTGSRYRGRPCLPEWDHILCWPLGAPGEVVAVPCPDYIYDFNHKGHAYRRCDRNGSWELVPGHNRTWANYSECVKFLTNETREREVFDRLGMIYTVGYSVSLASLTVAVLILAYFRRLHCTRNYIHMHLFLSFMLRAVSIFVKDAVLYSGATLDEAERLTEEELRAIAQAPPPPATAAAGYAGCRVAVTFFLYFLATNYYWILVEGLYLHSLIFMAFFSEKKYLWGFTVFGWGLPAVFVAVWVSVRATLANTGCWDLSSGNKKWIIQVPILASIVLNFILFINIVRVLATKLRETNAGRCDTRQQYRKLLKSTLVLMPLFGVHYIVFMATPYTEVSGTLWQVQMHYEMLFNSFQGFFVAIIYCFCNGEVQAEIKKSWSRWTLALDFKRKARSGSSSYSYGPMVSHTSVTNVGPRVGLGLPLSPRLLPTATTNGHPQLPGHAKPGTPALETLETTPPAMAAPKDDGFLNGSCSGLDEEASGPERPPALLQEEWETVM
T1 sequence (P78324 whole entry, looked up, the tested form may be a part): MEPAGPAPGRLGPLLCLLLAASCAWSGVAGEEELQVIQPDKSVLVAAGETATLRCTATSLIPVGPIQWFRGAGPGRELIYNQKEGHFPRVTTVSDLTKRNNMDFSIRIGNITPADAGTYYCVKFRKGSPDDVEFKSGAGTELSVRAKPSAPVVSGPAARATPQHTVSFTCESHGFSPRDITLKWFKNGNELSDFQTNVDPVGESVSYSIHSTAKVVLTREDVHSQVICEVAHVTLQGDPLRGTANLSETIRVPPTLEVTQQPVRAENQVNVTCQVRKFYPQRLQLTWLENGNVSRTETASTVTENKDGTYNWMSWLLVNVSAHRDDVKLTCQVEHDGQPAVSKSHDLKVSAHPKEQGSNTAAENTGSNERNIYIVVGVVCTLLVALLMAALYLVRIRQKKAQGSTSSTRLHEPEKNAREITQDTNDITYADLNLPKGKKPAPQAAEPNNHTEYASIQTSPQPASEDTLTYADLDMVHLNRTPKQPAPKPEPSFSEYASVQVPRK
T1 sequence (Q08722 whole entry, looked up, the tested form may be a part): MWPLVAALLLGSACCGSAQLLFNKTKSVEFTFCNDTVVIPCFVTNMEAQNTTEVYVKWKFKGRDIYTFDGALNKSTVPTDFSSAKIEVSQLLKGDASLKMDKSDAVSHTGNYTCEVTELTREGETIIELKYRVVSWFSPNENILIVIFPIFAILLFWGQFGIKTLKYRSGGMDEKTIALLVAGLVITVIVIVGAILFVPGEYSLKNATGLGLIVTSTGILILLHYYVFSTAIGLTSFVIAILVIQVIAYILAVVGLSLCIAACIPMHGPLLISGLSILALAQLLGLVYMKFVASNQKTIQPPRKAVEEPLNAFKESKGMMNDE

Row | Structure (SMILES) | Potency [1] | Potency [2] | Potency [3] | Potency [4] | Potency [5] | Potency [6] | outcome [2] | outcome [7]
1 | C[C@H](NC(=O)/C(C#N)=C/c1ccc(O)c(O)c1)c1ccccc1 | inactive | inactive | inactive | inactive | 25.1 µM (active) | 2.38 µM (active) | – | –
2 | COC(=O)C1=C(C)NC(C)=C([N+](=O)[O-])C1c1ccccc1C(F)(F)F (stereo not drawn) | inactive | inactive | inactive | inactive | inactive | – | – | –
3 | N#CC(=C(\N)Sc1ccccc1N)/C(C#N)=C(/N)Sc1ccccc1N | inactive | inactive | inactive | – | – | – | – | –
4 | O=c1cc(O)cc(/C=C/c2ccc(O)c(O)c2)o1 | inactive | inactive | inactive | inactive | 44.7 µM (active) | 13.4 µM (active) | – | –
5 | O=C(O)Cc1ccc(O)c(O)c1 | inactive | inactive | inactive | inactive | 31.6 µM (active) | inactive | – | –
6 | O=c1[nH]ccc2c(O)cccc12 | inactive | inactive | – | inactive | 56.2 µM (active) | – | – | –
7 | CCCCCCCC/C=C\CCCCCCCC(=O)NCCc1ccc(O)c(O)c1 | inactive | inactive | inactive | inactive | – | 7.52 µM (active) | – | –
8 | O=[N+]([O-])c1cccc2cn[nH]c12 | inactive | inactive | inactive | inactive | inactive | inactive | – | –
9 | N#CC(C#N)=C(N)/C(C#N)=C/c1ccc(O)cc1 | inactive | inactive | inactive | inactive | – | inactive | – | –
10 | O=C(O)C1=CC(=C(c2ccc(O)c(C(=O)O)c2)c2ccc(O)c(C(=O)O)c2)C=CC1=O | inactive | 11.7 µM (active) | 464 nM (active) | inactive | 25.1 µM (active) | 21.2 µM (active) | – | –
11 | NC[C@@H]1O[C@H](c2ccccc2)Cc2c1ccc(O)c2O | inactive | inactive | inactive | inactive | – | inactive | – | –
12 | CN1Cc2sccc2C(c2ccc(O)c(O)c2)C1 (stereo not drawn) | inactive | inactive | inactive | inactive | 39.8 µM (active) | inactive | – | –
13 | c1ccc2nc(C3=NCCN3)ccc2c1 | inactive | inactive | inactive | 26.7 µM (active) | inactive | – | – | –
14 | O=c1ccn([C@@H]2O[C@H](COP(=O)(O)OP(=O)(O)O)[C@@H](O)[C@H]2O)c(=O)[nH]1 | inactive | inactive | inactive | inactive | inactive | inactive | – | –
15 | CCN(c1nc(N)c(C(=O)N=C(N)N)nc1Cl)C(C)C | inactive | inactive | inactive | – | inactive | – | – | –
16 | CN1CCN(c2nc3cc(C(F)(F)F)ccc3n3cccc23)CC1 | inactive | – | – | inactive | 39.8 µM (active) | – | inactive | –
17 | O=C(O)[C@H]1NCCC[C@H]1C(=O)O | inactive | inactive | inactive | inactive | inactive | inactive | – | –

Row | Structure (SMILES) | Potency [1] | Potency [2] | Potency [3] | Potency [4] | Potency [5] | Potency [6] | outcome [2] | outcome [7]
18 | CC[C@H](NC(=O)c1c(C)c(-c2ccccc2)nc2ccccc12)c1ccccc1 | inactive | inactive | inactive | inactive | inactive | inactive | – | –
19 | CC(C)(C)c1cc(/C=C(\C#N)C(N)=S)cc(C(C)(C)C)c1O | inactive | inactive | inactive | inactive | inactive | 21.2 µM (active) | – | –
20 | N[C@@H](CCCC(=O)O)C(=O)O | inactive | inactive | inactive | inactive | inactive | inactive | – | –
21 | CNCCc1cnc(CCC(c2ccccc2)c2ccccc2)[nH]1 | inactive | inactive | inactive | inactive | – | inactive | – | –
22 | CC(=O)/C(C)=N/O | inactive | – | – | – | inactive | inactive | – | inactive
23 | COc1ccccc1N1CCN(CCN(C(=O)c2ccc(F)cc2)c2ccccn2)CC1 | inactive | – | – | inactive | inactive | – | – | –
24 | Nc1ccc(-c2nc3ccc(-c4nc5ccc(N)cc5[nH]4)cc3[nH]2)cc1 | inactive | – | – | – | 56.2 µM (active) | 26.7 µM (active) | – | –
25 | O=C(N[C@@H](Cc1ccccc1)C(=O)CCl)OCc1ccccc1 | – | inactive | inactive | inactive | – | – | – | inactive
26 | N[C@@H](Cc1ccc(O)c(I)c1)C(=O)O | – | inactive | inactive | inactive | inactive | inactive | – | inactive
27 | NS(=O)(=O)c1cccc2c1c([N+](=O)[O-])cc1nc(O)c(O)nc12 | inactive | – | inactive | inactive | 50.1 µM (active) | inactive | – | –
28 | Cc1ccc2c(c1)C(N1CCN(C)CC1)=Nc1cccnc1N2 | inactive | inactive | – | inactive | inactive | inactive | – | –
29 | OC1(c2ccc(Cl)cc2)CCN(Cc2c[nH]c3ccccc23)CC1 | – | inactive | inactive | inactive | inactive | inactive | – | inactive
30 | Oc1ccc(Cn2cc[nH]c2=S)cc1 | – | inactive | inactive | inactive | 50.1 µM (active) | inactive | – | inactive
31 | CCCN(CCc1ccccc1)C1CCc2c(O)cccc2C1 (stereo not drawn) | – | inactive | inactive | inactive | inactive | inactive | – | inactive
32 | CC(O)C(O)[C@H]1CNc2nc(N)[nH]c(=O)c2N1 (stereo partly drawn) | inactive | – | – | inactive | 28.2 µM (active) | 26.7 µM (active) | – | –
33 | O=C(O)Cc1c[nH]c2ccc(O)cc12 | – | inactive | inactive | inactive | 56.2 µM (active) | – | – | inactive

Source: PubChem BioAssay (NCATS)
